# In PMC5540273 (PLoS ONE, 2017):
# Key:
# Conditions in all cases: concentration: 1 μM, replicates: in singlicate; n = 1
# [1] = system: PIP5K1A
# [2] = system: PIP5K1C
# [3] = system: PIP5K2B
# [4] = system: T1, PIP5K2C
# T1 construct: gene PIP4K2C
# [5] = system: T2, PKAC-alpha
# T2 construct: gene PRKACA
# [6] = system: T3, PKAC-beta
# T3 construct: gene PRKACB
# [7] = system: PKMYT1
# [8] = system: PKN1
# [9] = system: PKN2
# [10] = system: PLK1
# 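Also: KINOMEscan kinase panel screen.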
Compound,%Inh [1] [%],%Inh [2] [%],%Inh [3] [%],%Inh [4] [%],%Inh [5] [%],%Inh [6] [%],%Inh [7] [%],%Inh [8] [%],%Inh [9] [%],%Inh [10] [%]
Cc1cccc(Nc2nc(N[C@H]3CCCC[C@H]3N)ncc2C(N)=O)c1.Cl [GSK986310],0,63,9,12,19,29,16,34,9,1
CC(C)c1nc(-c2ccc(F)c(NS(=O)(=O)c3c(F)cccc3F)c2)c(-c2ccnc(Nc3ccc(N4CCOCC4)nc3)n2)s1 [GSK1804250],0,46,9,78,1,0,4,59,12,15
COc1cc(Nc2ccnc3cc(-c4ccncc4)ccc23)cc(OC)c1OC.Cl [GW494610],0,36,8,27,0,2,0,0,7,0
CCNc1nccc(-c2c(-c3ccc(F)cc3)ncn2C2CCN(C)CC2)n1,0,0,0,0,20,0,0,0,0,0
COc1cccc(C2=C(Nc3cccc(O)c3)C(=O)NC2=O)c1 [SB-390771],0,39,14,38,0,0,9,100,0,0
O=C(Nc1c(F)cccc1F)c1cc(C(=O)c2ccccc2F)c[nH]1 [GSK1326180],34,49,0,25,0,5,3,8,0,18
Cc1ccc(-c2ccc3occ(-c4ccc(S(C)=O)cc4)c3c2)nn1 (centres unmarked),0,42,17,58,0,0,11,0,9,0
CCn1cnc2c(NCc3ccccc3)ncnc21 [SKF-96418],21,22,0,0,0,0,0,0,0,14
CS(=O)(=O)c1cccc(CNc2nc(Nc3ccc4c(c3)CCC(=O)N4)ncc2C(F)(F)F)c1,61,58,59,69,0,0,0,49,2,0
Cl.O=C(Nc1ccc(Oc2ccc3[nH]c(NC(=O)c4ccco4)nc3c2)cc1)Nc1cc(C(F)(F)F)ccc1F [GW683134],0,10,0,0,0,8,0,7,0,0
O=C(Nc1n[nH]c2nc(-c3cccc(O)c3)ccc12)C1CC1 [SB-711805],32,98,8,0,3,0,0,0,24,0
Cc1ccc(Nc2ccnc(Nc3ccc(C)c(F)c3)n2)cc1O.Cl [GW582868],27,47,5,70,0,0,0,23,0,0
COC(=O)Nc1nc2cc(Oc3ccc(NC(=O)Nc4cccc(SC)c4)cc3)ccc2[nH]1.Cl [GW697999],56,62,20,40,0,4,0,0,0,0
O=C(O)C(F)(F)F.O=c1[nH]ccc2nc(N[C@@H]3CCNC3)nc(Nc3ccc4c(c3)S(=O)(=O)CC4)c12 [GSK2181306],57,84,84,76,24,43,16,0,71,31
COc1cccc(CC(=O)N2CCc3cc(-c4cn(C)c5ncnc(N)c45)ccc32)c1 [GSK2608899],0,10,34,0,4,12,10,19,0,9
COc1cc(Nc2nccc(N3CCC(NC(=O)Nc4ccc5c(c4)OCO5)C3)n2)cc(OC)c1OC (centres unmarked) [GSK1379766],19,56,0,92.3,0,0,0,35,0,2

Compound,%Inh [1] [%],%Inh [2] [%],%Inh [3] [%],%Inh [4] [%],%Inh [5] [%],%Inh [6] [%],%Inh [7] [%],%Inh [8] [%],%Inh [9] [%],%Inh [10] [%]
CCn1c(-c2nonc2N)nc2c(-c3ccccc3)ncc(OCCCN)c21.O=C(O)C(F)(F)F.O=C(O)C(F)(F)F [GSK260205],35,87,10,29,97.6,97.7,0,84,0,0
COc1ccc(C2=C(Nc3cccc(O)c3)C(=O)NC2=O)cc1 [SB-390766],4,82,0,10,0,0,13,0,38,95.9
NCCC(NC(=O)c1cc(Br)c(-c2ccnc3[nH]ccc23)s1)c1ccccc1.O=C(O)C(F)(F)F.O=C(O)C(F)(F)F (centres unmarked) [GSK1307810],82,81,0,57,99.4,99.6,0,50,87,0
CN(c1ccc(NC(=O)Nc2cccc(Cl)c2)cc1)c1ccnc(N)n1.Cl [GW830707],12,0,0,29,13,26,3,0,0,26
N#Cc1cnc2cc(-c3cnc(CNCCN4CCOCC4)s3)ccc2c1Nc1ccc(Oc2ccccc2)cc1 [GW664114],25,34,31,41,0,0,0,13,0,0
Cn1cc(-c2ccc3c(c2)CCN3C(=O)Cc2cc(F)cc(F)c2F)c2c(N)ncnc21 [GSK2634140],10,0,13,12,0,4,0,0,0,0
O=C(Nc1n[nH]c2nc(-c3ccccc3O)ccc12)C1CC1 [SB-711880],0,77,0,43,0,0,7,0,0,0
Cc1ccc(O)cc1Nc1ccnc2ccc(C(C)(C)C)cc12 [GW856805],0,0,0,0,43,0,14,0,14,63
CC(C)c1nc(-c2cccc(NS(=O)(=O)c3c(F)cccc3F)c2)c(-c2ccnc(Nc3ccc(N4CCOCC4)nc3)n2)s1.Cl [GSK1723980],0,20,18,85,0,0,0,16,0,0
O=C(O)C(F)(F)F.O=c1[nH]ccc2nc(N[C@@H]3CCNC3)nc(Nc3cc(Cl)cc(Cl)c3)c12 [GSK2188764],75,75,86,85,20,35,8,83,81,81
Cc1ccc(NC(=O)c2cccc(N3CCCCC3)c2)cc1-c1ccc(C(=O)NCC2CC2)cc1 [GSK1917008],0,25,8,0,0,14,0,17,0,0
COC(=O)Nc1nc2ccc(Oc3ccc(NC(=O)Nc4cc(C(F)(F)F)ccc4F)cc3)cc2[nH]1.Cl [GW654607],0,30,34,16,0,6,0,39,16,0
Cc1cccc(Nc2nc(NCCN)ncc2C(N)=O)c1 [GSK1292139],50,83,15,20,0,0,7,18,29,6
CCOc1nccc(-c2c(-c3ccc(F)cc3)ncn2C2CCNCC2)n1 [SB-249175],0,14,0,21,11,25,23,6,18,9
Fc1cc(Cl)ccc1Nc1ccnc2cc(-c3ccc(CN4CCSCC4)o3)ccc12 [GW560106],30,59,9,74,27,22,0,0,0,0
Nc1cccc(-c2ccc3c(N)n[nH]c3c2)c1 [GSK2193613],0,28,0,16,0,4,8,0,0,0
